Measured values taken from PubChem BioAssay AID588329 (National Center for Advancing Translational Sciences (NCATS), 2011).
Results filed as inconclusive are left out. A number with no mark means an inactive call. The source made the active and inactive calls. Calls follow the shape of the dose curve; as a rule, active = well fitted inhibition curve with a large enough effect; inconclusive = small, poorly fitted or top-dose-only effect; inactive = flat fitted curve, though single readings scatter.

tested on: Trypanosoma brucei 6-phosphofructokinase (PFK); test: Confirmatory Assay to Find Inhibitors of T. brucei phosphofructokinase: ATP-depletion Assay; details: recombinant T. brucei PFK, Kinase-Glo ATP depletion luminescence; series mostly up to 57.5 µM; activity, negative = inhibition: at the top concentration
Text: Various species of the protozoan family Trypanosomatidae are responsible for a range of serious human diseases in tropical and subtropical areas of the world. […] Many of the disorders caused by trypanosomatids are fatal if left untreated, but most currently used drugs are inefficient and toxic. […] Oxidative metabolism involving the mitochondrial tricarboxylic acid cycle and oxidative phosphorylation are repressed in these parasites, and recent RNA interference (RNAi) experiments have shown that even partial depletion of certain individual glycolytic enzymes can lead to the death of cultured parasites. One such glycolytic enzyme, phosphofructokinase (PFK), catalyzes the formation of fructose-1,6-bisphosphate (F1,6BP) and ADP from fructose-6-phosphate (F6P) and ATP, and in many metabolic circumstances makes an important contribution to the control of flux through the glycolytic pathway. As a specific glycolytic target, PFK is particularly attractive as it catalyzes the first irreversible step in glycolysis, and structural and kinetic studies have shown very substantial and essential differences from corresponding host enzymes, allowing for the discovery of parasite-selective inhibitors. NIH Chemical Genomics Center [NCGC] NIH Molecular Libraries Probe Centers Network [MLPCN] MLPCN Grant: MH092153-01 Assay Submitter (PI): Malcom Walkinshaw, University of Edinburgh
Substrate buffer was dispensed into white, solid 1536-well plates at 3ul/well in 0.1M triethanolamine (TEA) buffer, pH 8.0, containing final concentrations of 5 mM MgCl2, 0.01% Tween20, 0.5 mM fructose-6-phosphate (F6P) and 0.1mM ATP. Then, 23nl of compounds or DMSO were delivered to each well using a pin tool. One ul T. brucei PFK (0.1M TEA, 0.01% Tween20, 0.1% bovine serum albumin (BSA) and 1.25nM PFK, final concentrations) was then dispensed, and plates were incubated at room temperature for 45 min. The luminescent detection reagent, Kinase-Glo Plus (Promega), was then added at 2ul/well and incubated for ten minutes at room temperature. The plates were measured on a ViewLux plate reader for luminescent signal using a clear filter with a one second exposure. The %Activity was determined from the corrected luminescence values. As no specific T. brucei PFK inhibitors have been identified in the literature, 1x (1.25nM) and 0x PFK enzyme controls (untreated) were included to normalize %Activity of identified inhibitors; 0x enzyme values corresponded to 100%Activity (full inhibition), while 1x PFK enzyme values were used to normalize 0% activity (no inhibition). The Kinase-Glo Plus protocol varies from the primary screen in that it measures ATP, rather than ADP, concentration, and thus provides a measure of substrate depletion, rather than of product formation. Concentration-response curves were fitted to the signals arising from the resulting luminescence. The concentration-effect curves were then classified based on curve quality (r2), response magnitude and degree of measured activity, and compounds were subsequently categorized based on their curve class. […] Keywords: T. brucei, phosphofructokinase, PFK, glycolysis, luminescence, MLSMR, MLPCN, NIH Roadmap, qHTS, NCGC

Compound | activity, negative = inhibition [%] | Potency
COc1ccc(CC(=O)Nc2ccc(S(=O)(=O)Nc3cc(C)on3)cc2)cc1OC | -8.21 | –
Cc1cc(NS(=O)(=O)c2ccc(NC(=O)Cc3ccc(Cl)c(Cl)c3)cc2)n(C)n1 | – | 1030 nM (active)
Cc1cc(NS(=O)(=O)c2ccc(NC(=O)Cc3ccc(C)c(F)c3)cc2)no1 | – | 5170 nM (active)
Cc1cc(NS(=O)(=O)c2ccc(NC(=O)Cc3ccc(Cl)c(F)c3)cc2)no1 | – | 730 nM (active)
Cc1cc(NS(=O)(=O)c2ccc(NC(=O)Cc3ccc4ccccc4c3)cc2)no1 | – | 5170 nM (active)
O=C(Cc1ccc(Cl)c(Cl)c1)Nc1ccc(S(=O)(=O)Nc2ccccc2)cc1 | – | 10300 nM (active)
Cc1cc(NS(=O)(=O)c2ccc(NC(=O)Cc3ccc(C)c(C)c3)cc2)no1 | – | 16300 nM (active)
Cc1cc(N[S+](=O)([O-])c2ccc(NC(=O)Cc3ccc(Cl)nc3)cc2)no1 | – | 18300 nM (active)
Cc1cc(NS(=O)(=O)c2ccc(NC(=O)Cc3ccc(Cl)cc3Cl)cc2)no1 | – | 4610 nM (active)
O=C(Cc1ccc(Cl)c(Cl)c1)Nc1ccc(S(=O)(=O)Nc2cccc(O)c2)cc1 | – | 2060 nM (active)
Cc1cc(NC(=O)c2ccc(NC(=O)Cc3ccc(Cl)c(Cl)c3)cc2)no1 | -25.1 | –
O=C(Cc1ccc(Cl)c(Cl)c1)Nc1ccc(S(=O)(=O)Nc2cncnc2)cc1 | – | 651 nM (active)
O=C(Cc1ccc(Cl)c(Cl)c1)Nc1ccc(S(=O)(=O)O)cc1 | – | 580 nM (active)
Cc1cc(NS(=O)(=O)c2ccc(NC(=O)Cc3cccc(Cl)c3)cc2)no1 | – | 5170 nM (active)
Cc1cc(NS(=O)(=O)c2ccc(NC(=O)Cc3ccc(Cl)c(Cl)c3)cc2)on1 | – | 366 nM (active)
Cc1cc(NS(=O)(=O)c2ccc(NC(=O)CCc3ccc(Cl)c(Cl)c3)cc2)no1 | – | 16300 nM (active)

Compound | activity, negative = inhibition [%] | Potency
Cc1cc(NS(=O)(=O)c2cccc(NC(=O)Cc3ccc(Cl)c(Cl)c3)c2)no1 | – | 16300 nM (active)
Cc1cc(NS(=O)(=O)c2ccc(NC(=O)Cc3ccc(Cl)c(Cl)c3)cc2)no1 | – | 410 nM (active)
Cc1cc(N[S+](=O)([O-])c2ccc3cc(NC(=O)Cc4ccc(Cl)c(Cl)c4)ccc3c2)no1 | – | 5170 nM (active)
CN(C)c1cccc(NS(=O)(=O)c2ccc(NC(=O)Cc3ccc(Cl)c(Cl)c3)cc2)c1 | – | 16300 nM (active)
O=C(Cc1ccc(Cl)c(Cl)c1)Nc1ccc(S(=O)(=O)Nc2ccc(C(=O)O)cc2)cc1 | – | 326 nM (active)
O=C(Cc1ccc(Cl)c(Cl)c1)Nc1ccc(S(=O)(=O)Nc2cccc(C(=O)O)c2)cc1 | – | 651 nM (active)
Cc1cc(NS(=O)(=O)c2ccc(NC(=O)Cc3ccc(Cl)cc3)cc2)no1 | – | 2590 nM (active)
O=C(Cc1ccc(Cl)c(Cl)c1)Nc1ccc(S(=O)(=O)Nc2ccn[nH]2)cc1 | – | 326 nM (active)
Cc1cc(NS(=O)(=O)c2ccc(N(C)C(=O)Cc3ccc(Cl)c(Cl)c3)cc2)no1 | – | 1030 nM (active)
Cc1cc(N(C)S(=O)(=O)c2ccc(NC(=O)Cc3ccc(Cl)c(Cl)c3)cc2)no1 | – | 2590 nM (active)
Cc1cc(NS(=O)(=O)c2ccc(NC(=O)Cc3ccc(Cl)c(C(F)(F)F)c3)cc2)no1 | – | 651 nM (active)
O=C(Cc1ccc(Cl)c(Cl)c1)Nc1ccc(S(=O)(=O)Nc2ccon2)cc1 | – | 231 nM (active)
Cc1cc(NS(=O)(=O)Cc2ccc(NC(=O)Cc3ccc(Cl)c(Cl)c3)cc2)no1 | – | 2910 nM (active)
Cc1cc(NS(=O)(=O)c2ccc(NCCc3ccc(Cl)c(Cl)c3)cc2)no1 | – | 11600 nM (active)
Cc1cc(NS(=O)(=O)c2ccc(C(=O)NCc3ccc(Cl)c(Cl)c3)cc2)no1 | – | 2310 nM (active)
